Sampled rows, rich in hits. Any-hit rate of the full collection: about 12%.
PLK1 PBD inh: PLK1 (human) polo-box domain binding inhibition | actives 2.8% (n = 360,000) | Potency, µM, for the others: max response, negative = inhibition, usual class: inhibitors | Plk1 PBD binding of FITC phosphopeptide, fluorescence polarization; note: series mostly up to about 57 µM; nearly all actives have a fitted effect of over 65% in size
Target sequence (P53350 whole entry, looked up, the tested form may be a part): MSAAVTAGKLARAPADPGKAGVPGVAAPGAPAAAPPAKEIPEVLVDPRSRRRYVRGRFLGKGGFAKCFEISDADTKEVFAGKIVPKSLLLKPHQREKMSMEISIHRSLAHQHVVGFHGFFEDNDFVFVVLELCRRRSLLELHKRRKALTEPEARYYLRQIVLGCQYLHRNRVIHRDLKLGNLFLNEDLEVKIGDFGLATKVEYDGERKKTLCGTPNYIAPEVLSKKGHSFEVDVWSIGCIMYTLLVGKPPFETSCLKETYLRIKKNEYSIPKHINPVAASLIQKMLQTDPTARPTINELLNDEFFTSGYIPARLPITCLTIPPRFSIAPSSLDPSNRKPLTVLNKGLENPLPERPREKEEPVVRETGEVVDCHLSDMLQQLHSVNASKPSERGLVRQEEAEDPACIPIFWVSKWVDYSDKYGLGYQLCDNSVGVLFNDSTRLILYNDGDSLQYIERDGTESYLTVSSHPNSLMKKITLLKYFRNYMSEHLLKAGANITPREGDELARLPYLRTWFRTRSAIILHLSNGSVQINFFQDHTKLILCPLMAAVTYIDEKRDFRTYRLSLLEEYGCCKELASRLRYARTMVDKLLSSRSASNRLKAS
Sfp PPTase inh: Sfp phosphopantetheinyl transferase inhibition | Q9F4F7 | Biochemical Sfp PPTase activity, qHTS | Potency, µM, inactives show largest response in the series, negative = inhibition, most hits filed as inhibitors | actives 3.5% (n = 310,000);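 note: the enzyme is Sfp with the accession as filed and its product quenches rhodamine fluorescence; 0% = enzyme reaction without inhibitor and -100% = no enzyme wells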
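With Hepes-Na pH 7.6 buffer containing 10 mM MgCl2, Sfp (15 nM) modified BHQ-2-YbbR (12.5 uM) using rhodamine-CoA (5 uM). Two reads 30 minutes apart at 525/598 nm yielded each well's rate.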
Gal4-VP16 FLuc: counter-screen for ROR gamma inhibitors: Gal4-VP16 reporter; Drosophila S2 Gal4-VP16 UAS-luciferase, luminescence, 20 h; Potency, µM (titrated, usually from 53.6 µM), for inactives: top-dose activity, negative = inhibition, hits mostly inhibitors; actives 3.5% (n = 310,000);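 note: Gal4-VP16 expression switched on by copper sulfate through the metallothionein promoter; nearly all actives have a fitted effect of over 50% in size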
ALDH1A1 block: inhibitors of human aldehyde dehydrogenase 1A1; actives 7.3% (n = 220,000); Potency, µM (titrated, usually from 75.3 µM), without a hit: at the highest dose activity, negative = inhibition, usual class: inhibitors; P00352; Purified ALDH1A1, NADH fluorescence, propionaldehyde substrate; active = well fitted inhibition curve with a large enough effect, not every such curve was filed as active; inconclusive = small, poorly fitted or top-dose-only effect, or another doubt; inactive = no such curve, though single readings can be large or run the other way;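 note: plate controls were no enzyme wells and a reference inhibitor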
RORgamma inh: ROR gamma (mouse) transcription inhibition | actives 5.4% (n = 310,000) | Drosophila S2 Gal4-RORgamma UAS-luciferase reporter, 20 h | P51450 | Potency, µM (doses to about 53.6 µM), inactives show top-dose activity change, negative = inhibition, actives largely listed as inhibitors; note: nearly all actives have a fitted effect of over 60% in size
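Using a luciferase readout, inhibitors were identified by reduced reporter activity in Drosophila cells coexpressing a copper-inducible Gal4–ROR gamma fusion and UAS-driven Photinus luciferase, incubated 20 hr after 700 uM copper sulfate.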
Numbers without * were called inactive; u = inconclusive; x = no result given; [ ] = another dose, or the depositor's remark. Unless noted, calls come from the whole dose curve; as a rule, active = well fitted curve in the direction sought with a large enough effect; inconclusive = small, poorly fitted or top-dose-only effect, or another doubt; inactive = no such curve, though single readings can be large; an effect the other way counts as inactive or inconclusive. Unless noted, % is set by controls: 0 for no effect and ±100 for the full control effect; potency is the fitted concentration of half-maximal effect.

SMILES | PLK1 PBD inh | Sfp PPTase inh | Gal4-VP16 FLuc | ALDH1A1 block | RORgamma inh
C/C(=N\Nc1ccccn1)c1ccc(Br)s1 | -14.3% | x | x | x | x
Cc1ccc(C(=O)Nc2cccc3ccccc23)cc1 | -2.5% | 11.6% | -6.0% | x | 0.4%
O=C1ON=C(c2ccccc2)/C1=C\c1ccco1 | 9.47µM* | 14.1µM* | -9.3% | u | u
CNC(=S)N1N=C(c2ccccc2)CC1c1ccccc1Cl (stereo not given) | -4.0% | -13.3% | -9.3% | u | 17.8µM*
CCC1NC(=O)c2cc3ccccc3cc2-n2c1nc1cc(OC)c(OC)cc1c2=O (stereo not given) | 4.2% | x | x | x | x
CN(C)Cc1ccccc1-c1nc(NC2CCNCC2)c2ccccc2n1 | x | 15.4% | -13.0% | -10.7% | 1.7%
CC(C)(C)n1cnc(C(N)=O)c1N | -6.2% | 4.0% | 3.5% | 10µM* | 3.2%
CCCNC(=O)C[C@H]1CC[C@@H]2[C@H](COC[C@@H](O)CN2C(=O)c2ccccn2)O1 | -13.9% | x | x | x | x
O=C(Nc1cccnc1)c1cc(-c2ccc(Cl)c(Cl)c2)on1 | -0.3% | -7.4% | 7.5% | x | -0.7%
O=C1c2ccccc2C(=O)c2c1cccc2-n1nnc2ccccc21 | -3.7% | 3.3% | -10.3% | x | -8.5%
COc1ccc(Nc2ccc(OC)cc2)cc1 | -12.0% | 2.82µM* | 6.1% | x | -29.8%
Cc1cc(C)cc(NC(=O)CSc2nnc(CNC(=O)c3ccco3)n2C)c1 | -4.8% | x | x | x | x
O=C(Nc1ccc2c(c1)OCCO2)C(=O)NC1CC1 | 4.7% | 8.0% | u | x | u
NCCCCCCC(O)(P(=O)(O)O)P(=O)(O)O | x | -1.3% | -5.6% | x | 0.0%
CCC/C=N/Nc1nnc(Cc2ccc(OC)c(OC)c2)c(=O)[nH]1 | -12.1% | 44.7µM* | -2.7% | x | 5.9%
COc1ccc2sc(NC(=O)CC(C)C)nc2c1 | -2.9% | 7.5% | 12.7% | 25.1µM* | -30.7%
CN(CC(=O)c1c(N)n(C)c(=O)n(C)c1=O)c1ccccc1 | 3.4% | 9.9% | -8.2% | 8.3% | 1.0%
O=C(O)/C=C\C(=O)Nc1cccc(C(=O)Nc2cccc(O)c2)c1 | 23.8µM* | 3.5% | 0.0% | -8.2% | 10.3%
Cc1ccc(C)c(S(=O)(=O)NCc2ccncc2)c1 | -2.8% | 13.1% | u | 8.7% | u
Oc1cccc(/C=N/N=C/c2cccc(O)c2O)c1O | 2.7% | 24.0% | u | x | u
O=c1nc2cccc3c2=c(/c1=C(\O)c1ccccc1)c1ccccc1c3=O | -10.3% | 6.6% | -20.6% | 0.631µM* | -20.5%
CCN(CCCn1c(=S)[nH]c2ccc(N3CCOCC3)cc2c1=O)c1ccccc1 | -9.6% | 28.2% | u | u | 3.98µM*
O=C(c1ccncc1)N1CCC2(CCN(Cc3ccncc3)CC2)CC1 | x | 17.7% | -5.5% | -8.2% | 0.7%
CC[C@H](C)[C@H](N)C(=O)N[C@H]1CCC(=O)NCC(C(=O)N[C@@H](Cc2ccc(O)cc2)C(=O)N[C@@H](CCCNC(=N)N)C(=O)N[C@@H](CC(C)C)C(=O)N[C@@H](CCCNC(=N)N)C(=O)N[C@@H](Cc2ccc(O)cc2)C(N)=O)NC(=O)[C@@H]2CCCN2C(=O)[C@@H](NC(=O)[C@@H](N)[C@@H](C)CC)CCC(=O)NCC(C(=O)N[C@@H](Cc2ccc(O)cc2)C(=O)N[C@@H](CCCNC(=N)N)C(=O)N[C@@H](CC(C)C)C(=O)N[C@@H](CCCNC(=N)N)C(=O)N[C@@H](Cc2ccc(O)cc2)C(N)=O)NC(=O)[C@@H]2CCCN2C1=O (stereo not given in full) | x | 7.4% | -1.8% | x | -2.6%
O=C(c1ccc(-n2cnnn2)cc1)N1CCOCC1 | -5.1% | -1.8% | -8.4% | -10.4% | 7.7%[10 µM]
SMILES | PLK1 PBD inh | Sfp PPTase inh | Gal4-VP16 FLuc | ALDH1A1 block | RORgamma inh
COCCCNc1nc(CC(C)C)nc2c1nnn2Cc1ccccc1 | 6.0% | 10.2% | 4.2% | x | 27.5%
Cc1nc2ccccc2n1Cc1ccccc1 | -4.8% | -1.0% | u | x | 0.5%[1.91 µM]
CC1CC(C)(C)N2C(=O)C3(Nc4ccccc4S3)c3cccc1c32 (stereo not given) | -26.4% | u | 5.1% | u | 1.2%
c1ccc(-c2nc(N3CCOCC3)sc2-c2ccccc2)cc1 | -11.2% | -26.0% | -12.4% | x | 6.5%
O=C(C[n+]1cccc(NC(=O)c2ccccc2)c1)c1cccc([N+](=O)[O-])c1 | -11.3% | -13.0% | 4.1% | 9.46µM* | 14.3%
CCOc1ccc2nc(NC(=O)c3ccoc3C)sc2c1 | -15.9% | 89.1µM* | 11.2µM* | u | u
C=CCn1ccc(=O)nc1SC | -18.6% | x | x | x | x
CCn1cc(S(=O)(=O)N2CCN(c3ccc(Cl)cc3)CC2)cn1 | 1.0% | 6.2% | 3.1% | x | u
CCc1ccccc1NC(=S)NN | x | -28.4% | u | u | 11.2µM*
Nn1c(SCC(=O)NC2CCCC2)nnc1C(F)(F)F | 8.4% | x | x | x | x
N#Cc1c([N+](=O)[O-])cc([N+](=O)[O-])cc1S(=O)(=O)Cc1ccccc1 | 1.06µM* | x | x | x | x
COC(=O)/C(=C(O)\C=C\c1ccccc1[N+](=O)[O-])c1nc2ccccc2[nH]1 | -10.6% | 15.9% | u | x | 7.94µM*
O=c1[nH]c(/C=C/c2ccccc2F)nc2ccccc12 | 0.1% | -6.1% | -16.0% | x | -44.9%
CC(C)(C)CC(C)(C)c1ccc(O)c(CN2CCN(CCC#N)CC2)c1 | -0.4% | 18.4% | -23.8% | -3.4% | 25.1µM*
Cc1ccc(NC(=S)N2CCCCC2CO)cc1C (stereo not given) | -9.5% | 5.7% | u | 0.3% | 7.94µM*
Cc1nc(N2CCN(C(=O)c3ccco3)CC2)c2c3c(sc2n1)CCCC3 | -11.8% | 5.3% | -1.4% | 39.8µM* | -15.4%
O=C(NCc1cccs1)C1C(=O)Nc2ccccc2C(=O)N1C1CCCC1 (stereo not given) | -6.9% | x | x | x | x
Cc1cccc(-n2nc3c(c2NC(=O)c2ccc(Br)o2)CSC3)c1 | -11.1% | u | 16.2% | -13.4% | 3.16µM*
NS(=O)(=O)c1cccc(NC(=S)NC(=O)C23CC4CC(CC(C4)C2)C3)c1 | -9.5% | 4.2% | 6.2% | 28.2µM* | 11.7%
Nc1ccc(Sc2nnnn2-c2ccccc2)c(Cl)c1 | -1.0% | 11.3% | 25.1% | 22.4µM* | 2.0%
CCn1c(CC(C)C)n[nH]c1=S | -17.7% | -28.0% | -1.3% | 13.6% | u
CC(=O)c1cc2c(cc1NC(=O)CCC1CCCC1)OCO2 | x | 5.9% | -4.4% | 4.4% | -9.4%
COC(=O)C1=C(C)N(Cc2ccccc2)C(=S)N[C@H]1CCc1ccccc1 | x | 3.4% | u | x | 4.47µM*
Nc1ncnc(NNC(=O)CNC(=O)c2c(F)cccc2Cl)c1[N+](=O)[O-] | -4.7% | -45.3% | -7.2% | 9.0% | -37.3%
O=C1c2ccccc2C(=O)N1N(c1ccccc1)c1ccccc1 | 1.8% | x | x | x | x
O=C(Cc1ccc(Br)cc1)N/N=C/c1ccc(-c2cccc(C(=O)O)c2)o1 | -16.6% | -0.8% | -2.4% | x | -0.8%
Cc1nc(SCC(=O)NC(=O)NC2CCCCC2)nc(C)c1C | -26.0% | 50.1µM* | -6.6% | -5.5% | 4.5%

Screens from PubChem BioAssay.
